Assay outcomes (PubChem BioAssay)
Only some compounds are listed: those with a hit (about 11% of all), similar ones and a draw of the others.
Gal4-VP16 FLuc: Gal4-VP16 reporter inhibition counter-screen. 310,000 compounds, 3.5% hits. Potency, µM (series often up to 53.6 µM), hits mostly inhibitors. Drosophila S2 Gal4-VP16 UAS-luciferase, luminescence, 20 h;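 further: Gal4-VP16 expression switched on by copper sulfate through the metallothionein promoter; nearly all actives have a fitted effect of over 50% in size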
SW480 rereplic: induces DNA re-replication in SW480 colon adenocarcinoma cells. SW480 DNA re-replication, Hoechst DNA content imaging, 48 h. Potency, µM (highest dose often 46.1 µM), actives largely listed as activators. 340,000 compounds, 1.8% hits; further: nearly all actives have a fitted effect of over 55% in size
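Hoechst fluorescence of nuclei (405 nm excitation, 500-530 nm emission) measured by plate-scanning imager after 48 hr compound exposure at 37 C; re-replication scored as increased number of nuclei with elevated intensity.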
IL1B secr inh: inhibitors of inflammasome signaling (IL-1 beta secretion); 360,000 compounds, 4.7% hits; activity change, % at 57.5 µM; AID 743279; THP-1 LPS/ATP IL-1B secretion, AlphaLISA, 16 h; active compounds read low; in the data active means activity change below about -50%; inconclusive means mostly about -30% to -49%
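THP-1 cells pretreated 1 hr with compounds (up to 57.5 uM final), then stimulated with LPS (250 ng/mL final) plus ATP (1.25 mM final); secreted IL-1B measured by AlphaLISA after 16 hr, decreased signal indicating inhibition.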
RORg inh: blocks mouse ROR gamma transcriptional activity. P51450. AID 2551. Potency, µM (doses to about 53.6 µM), actives largely listed as inhibitors. 310,000 compounds, 5.4% hits. Drosophila S2 Gal4-RORgamma UAS-luciferase reporter, 20 h; further: nearly all actives have a fitted effect of over 60% in size
Target sequence (P51450 whole entry, looked up, the tested form may be a part): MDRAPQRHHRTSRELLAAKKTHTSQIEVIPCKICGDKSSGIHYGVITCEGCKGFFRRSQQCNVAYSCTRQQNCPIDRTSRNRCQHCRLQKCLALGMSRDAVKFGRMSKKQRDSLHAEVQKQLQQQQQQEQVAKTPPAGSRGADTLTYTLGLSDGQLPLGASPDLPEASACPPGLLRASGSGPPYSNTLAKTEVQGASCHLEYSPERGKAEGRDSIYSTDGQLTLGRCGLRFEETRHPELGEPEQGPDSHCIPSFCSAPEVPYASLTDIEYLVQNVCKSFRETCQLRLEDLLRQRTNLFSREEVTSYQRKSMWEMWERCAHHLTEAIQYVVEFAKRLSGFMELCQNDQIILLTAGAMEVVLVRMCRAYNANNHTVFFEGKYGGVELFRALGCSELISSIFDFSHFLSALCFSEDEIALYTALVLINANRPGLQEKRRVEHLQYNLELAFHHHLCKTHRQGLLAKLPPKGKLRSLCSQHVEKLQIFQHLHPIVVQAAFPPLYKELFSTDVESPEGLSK
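Schneider cells (Drosophila), stable Gal4 DBD–ROR gamma + UAS-luc; 1 hr cmpd preincubation; Cu2+ induction 700 uM final; 20 hr ambient; luminescence.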
MCF10A rerep: inducers of DNA re-replication in MCF 10A breast cells | MCF 10A DNA re-replication, Hoechst nuclear intensity, 48 h | 350,000 compounds, 2.9% hits | AID 624296 | Potency, µM (highest dose often 46.1 µM), usual class: activators; further: nearly all actives have a fitted effect of over 50% in size
Numbers stand for hits; n = inactive; u = inconclusive; x = no result shown; [ ] = remark or other dose. Unless noted, the call rests on the fitted dose curve; in most records, active means well fitted curve in the direction sought with a large enough effect; inconclusive means small, poorly fitted or top-dose-only effect, or another doubt; inactive means no such curve, though single readings can be large; an effect the other way counts as inactive or inconclusive.

SMILES	Gal4-VP16 FLuc	SW480 rereplic	IL1B secr inh	RORg inh	MCF10A rerep
Cc1ccc(NC(=O)c2sc3nc(CCl)[nH]c(=O)c3c2C)c(C)c1	u	n	-87	n	u
CC(=O)C1(C)CCC2C3C=C(C)C4=CC(=O)CCC4(C)C3CCC21C (stereo unspecified)	x	n	-73.2	x	16.4µM
O=C(/C(=C/O)N=Nc1ccccc1)c1ccc(Cl)cc1	u	n	-102	n	u
COc1ccc(-c2cccc(-c3cc(=O)oc4cc(OC)cc(OC)c34)c2)cc1	x	0.231µM	n	x	0.206µM
Cc1ccc(C)c(-c2nnc(NC(=O)Cc3ccc(F)cc3)o2)c1	0.56µM	n	n	0.63µM	u
O=C(COc1ccccc1Br)Nc1ccc(S(=O)(=O)N2CCCC2)cc1	x	n	n	x	n
Cc1cccc(C(CC(=O)N2CCCCC2)c2ccccc2)c1O (stereo unspecified)	n	n	n	n	n
COc1ccccc1NC(=O)c1cc2n(n1)C(C(F)(F)F)CC(c1ccc3c(c1)OCO3)N2 (stereo unspecified)	n	n	u	n	u
COc1ccc(C2CC3(CC(C)(C)NC(=S)N3)Oc3cc(O)cc(C)c32)cc1OC (stereo unspecified)	n	n	n	u	n
O=C(COc1cccc2c1CCN(Cc1ccc(Br)cc1)C2=O)N1CCOCC1	n	n	-62.9	n	n
N#C/C(=C\c1cccnc1)c1ccccc1[N+](=O)[O-]	n	u	-91.8	n	n
CC(C)C(=O)NC(=S)Nc1ccc(S(=O)(=O)N2CCCC2)cc1	u	n	n	u	u
CCOC(=O)C1=C(C)N(C)C(=S)NC1c1ccccc1 (stereo unspecified)	8.9µM	n	n	6.3µM	n
COC(=O)[C@@H](Cc1ccc(O)cc1)NC(=O)[C@H]1CCC(=O)N1C(=O)OCc1ccccc1	n	n	n	n	n
Nc1ccc(-c2nc3ccc(C(=O)O)cc3s2)cc1	0.631µM	n	n	0.562µM	u
C=CCOc1cccn2c(N(C=O)Cc3ccccc3)c(CC)nc12	x	x	n	x	x
O=S(=O)(Nc1ccc(S(=O)(=O)Nc2ccccc2)cc1)c1ccccc1	n	n	n	u	n
Cc1ccccc1-c1nnn(Cc2cccc(S(=O)(=O)N3CCOCC3)c2)n1	x	n	n	x	n
CC(C)C[C@H]1CN(CCCC[C@H]2CNC(=O)C(=O)N2CCc2ccc(O)cc2)C(=O)C(=O)N1Cc1ccccc1	x	x	n	x	x
CC(C)CCC[C@@H](C)[C@H]1CC[C@H]2[C@@H]3CC[C@@H]4C[C@H](O)CC[C@]4(C)[C@H]3CC[C@]12C	n	n	x	n	n
O=c1[nH]c2ccccc2c2ccccc12	n	u	n	n	n
CSCCC(=O)N1CCN(CC(=O)N2CCCC2)CC1	n	n	n	2.82µM	n
CCCCCOC(=O)c1[nH]c2c(c1C)C(=O)C(C(=O)OC)C(C)C2 (stereo unspecified)	n	u	u	u	20.6µM
Cc1ccc(NC2=C/C(=N\S(=O)(=O)c3cccs3)c3ccccc3C2=O)c(C)c1	u	6.5µM	-97	u	6.5µM
COc1ccc(NC(=O)c2ccc3c(c2)OCO3)cc1	u	n	n	u	n
SMILES	Gal4-VP16 FLuc	SW480 rereplic	IL1B secr inh	RORg inh	MCF10A rerep
COc1cc(C(=O)NCCC(=O)NC(C)CCc2ccccc2)cc(OC)c1OC (stereo unspecified)	n	n	n	n	n
C#CC(C)OC(=O)c1nnc2c3ccccc3n(COC)c2n1 (stereo unspecified)	n[10 µM]	x	x	n[10 µM]	x
CSc1cccc(NC(=S)N(CCN(C)C)C(C)c2ccccn2)c1 (stereo unspecified)	u	u	n	18µM	u
CCCN(CCC)CCCNC(=O)c1cn(CC)c2ccc(S(=O)(=O)N3CCc4ccccc4C3)cc2c1=O	n	n	-103	n	n
O=c1c2ccccc2nc(/C=C/c2ccc(Cl)cc2)n1CCO	n	u	-74	u	u
CCNc1nc(NCC)nc(N/N=C(\C)c2ccc(OC)cc2)n1	u	n	n	7.08µM	n
CC(C)c1ccccc1OCC(=O)Nc1cc(S(=O)(=O)N2CCOCC2)ccc1N1CCCC1	x	n	-56	x	n
COc1cc(OC)c2c(-c3cccc(-c4ccc(CO)cc4)c3)cc(=O)oc2c1	u	0.731µM	n	n	u
Cc1cccc(C(=O)Oc2ccc(/C=N/NC(=O)c3ccccc3O)cc2)c1	3.5µM	n	n	3.5µM	n
Cc1cccc(CNC(=O)C2CCC(=O)N(CCCc3ccccc3)C2)c1 (stereo unspecified)	x	x	n	x	x
Cc1ccc(OCC(=O)Nc2ccccc2C(=O)N2CCCCC2)cc1	n	n	n	n	n
COc1cccc(C(C)NC(=O)Nc2cccc(C(F)(F)F)c2)c1 (stereo unspecified)	35µM	n[9.22 µM]	n	u	n
COc1ccc(C(C(=O)NC2CCCCC2)N(Cc2ccco2)C(=O)c2snc(C(N)=O)c2N)cc1 (stereo unspecified)	n	n	-68	n	u
CCC(CC)c1nnc(NC(=O)Cc2c[nH]c3ccccc23)s1	x	x	n	x	x
CC1(C)CC(=O)C=C(c2ccc(I)cc2)C1	x	n	-74	x	n
O=C(c1ccco1)N1CCN(CCCCN2C(=O)c3ccccc3C2=O)CC1	n	u	-68.7	n	n
COC1(OC)C(/C=C/c2ccc(Cl)cc2)C(C#N)(C#N)C1(OC)OC (stereo unspecified)	u	u	-102	u	6.5µM
O=C(CCCn1c(=O)[nH]c2ccsc2c1=O)NC1CCCCC1	n	n	n	n	n
CCOC(=O)C1CCN(C(=O)C2(NC(=O)Nc3ccc(F)cc3F)CCCCC2)CC1	n	n	-128	n	u
CCCCn1c(=S)[nH]c2ccc(N3CCOCC3)cc2c1=O	7.08µM	x	x	2.24µM	x
COc1ncc2nc(-c3cccs3)c(=O)n(Cc3ccc(F)cc3)c2n1	n	x	x	n	x
COC(=O)CNC(=O)C1Cc2ccccc2CN1S(=O)(=O)c1cccs1 (stereo unspecified)	n	n	-74	n	n
O=C(CN1C(=O)NC2(CCc3ccccc32)C1=O)c1ccc(F)c(F)c1 (stereo unspecified)	x	n	n	x	n
CC(=O)Cn1cnc2c(sc3nc(C)cc(C)c32)c1=O	n	n	-64	n	n
CC(OC(=O)c1ccccc1NCCO)C(=O)NCC(=O)Nc1ccc(F)c(F)c1F (stereo unspecified)	n	n	n	n	n
SMILES	Gal4-VP16 FLuc	SW480 rereplic	IL1B secr inh	RORg inh	MCF10A rerep
COCCn1c(=N)c(S(=O)(=O)c2ccc(F)cc2)cc2c(=O)n3cccc(C)c3nc21	n	u	n	n	3.7µM
CCN1c2ccccc2NC2C1C(C(C)=O)C(=O)N2c1ccc(Cl)cc1 (stereo unspecified)	n	4.61µM	n	n	2.91µM
Nc1nc2ncccn2c1-c1ccc(F)c(F)c1	x	x	n	x	x
Cn1cncc1C#Cc1c(-c2ccc(S(C)(=O)=O)cc2)sc2ccccc12	x	0.731µM	n	x	u
S=C(NC1CCCCC1)NN1CCCCCC1	x	n	n	x	n
Cn1cccc1/C=N/NC(=O)c1cc2ccccc2cc1O	2µM	u	n	1.4µM	n
CC1CCCCN1C(=O)NC1CC(=O)N(c2ccc3c(c2)OCCO3)C1 (stereo unspecified)	x	n	n	x	n
O=C(OCC(=O)N1CCN(S(=O)(=O)c2ccc(Cl)cc2)CC1)C1CCC1	x	n	n	x	n
CC1(C)OC(=O)C2=C(C[C@@H](C3CCCCC3)O[C@@H]2c2ccc(F)cc2)O1	x	x	n	x	x
CCO[C@H]1OC(C(=O)O)=C[C@@H](c2ccccc2)[C@@H]1CCCO	x	n	n	x	n
C=C1CC(C(=O)N/N=C/c2ccc(O)cc2)C1	n	16.4µM	n	n	n
C=CC(=O)Nc1ccc(CN2C(=O)N(c3c(Cl)c(OC)cc(OC)c3Cl)Cc3cnc(NCCCCN(CC)CC)nc32)cc1	x	u	-67.0	x	u
